Shown are actives, neighbours in structure and some others; about 4.8% of the full set was active somewhere.
Calb FLC: affects C. albicans growth with fluconazole | C. albicans CaCi-2 (fluconazole-resistant clinical isolate) + fluconazole, Alamar Blue growth, 48 h | 0.57% of 300,000 active | growth inhibition, % (test concentration not listed);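 active = growth inhibition above about 58% in most replicates, limit read from the data, passing the limit was not always enough; inconclusive = exactly half the replicates above a set limit; inactive = most replicates below a set limit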;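 note: all wells also contain fluconazole at 8 µg/ml as a sub-toxic cotreatment; 0% = median of DMSO wells and 100% = median of geldanamycin control wells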
MPTP block: inhibitors of mitochondrial permeability transition pore. isolated mouse mitochondria, Ca2+ swelling absorbance, 30 min. inhibition, % at 10 µM. 1.4% of 360,000 active. AID 602449;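 active = inhibition of 50% or more, scaled per plate between neutral and stimulator controls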;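 note: 0% = DMSO wells given calcium and 100% = 1 mM EGTA wells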
Mdm2 MdmX PPI: disrupts the human Mdm2-MdmX interaction. 3% of 330,000 active. inhibition, % at 8 µM. SaOS-2 split-luciferase Mdm2/MdmX complementation, luminescence. AID 485346. O15151+Q00987;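 active = inhibition of at least 50% at 8 µM in the primary screen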
Beta apoptosis: beta cell apoptosis inhibition | protection from apoptosis, % (no concentration beside the values) | 0.8% of 300,000 active | INS-1E cytokine-induced death, ATP luminescence, 48 h; percent of positive-control rescue, neutral wells zero | AID 435005;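 active = Every replicate reaches about 75%, or at least half do and their mean reaches it too, limit read from the data; inconclusive = At least half of replicates reach the limit but their mean does not; inactive = Under half of replicates reach the limit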;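 note: 0% = cytokine-treated negative control wells and 100% = positive control rescue; higher means more ATP so stronger rescue from cytokine killing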
CSC inhib: cancer stem cell inhibition; cancer stem cell-like cells viability, luminescence; inhibition, % at 7.5 µM; 1.1% of 300,000 active; AID 2717; in the data active = inhibition above about 75%; inconclusive = no clear call, values can overlap the other calls; tested in HMLE shEcad cells
Mdm2 MdmX conf: human Mdm2/MdmX binding inhibition, confirmed; shares compounds with Mdm2 MdmX PPI; luminescent assay; inhibition, % at 8 µM; 55% of 10,000 active; AID 489028; in the data active = inhibition above about 40%
FLuc counter: inhibits full-length luciferase, flagging false Mdm2/MdmX hits; shares compounds with Mdm2 MdmX PPI; SaOS-2 full-length luciferase counterscreen, luminescence; inhibition, % at 8 µM; 77% of 6,200 active; AID 504607;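 active = mean inhibition at 8 µM reaching about 37%, which flags the compound as non-specific, limit read from the data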;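 note: p53-null SaOS-2 cells with luciferase driven by a doxycycline-inducible promoter; compound on cells about two nights before reading with doxycycline added after day one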
Active calls of the source: *; ? = inconclusive; nt = no result given.

SMILES	Calb FLC	MPTP block	Mdm2 MdmX PPI	Beta apoptosis	CSC inhib	Mdm2 MdmX conf	others
O=C(N/N=C/c1cccc([N+](=O)[O-])c1)c1cc(-c2ccc3c4c(cccc24)CC3)n[nH]1	8	3	4	5	24	nt
C#CC[N+](C)(C)CCCCCCCCCCCC	79*	6	84*	101*	50	80*	FLuc counter=37*
O=C(NCc1ccccc1)c1nc(S(=O)(=O)Cc2ccccc2)ncc1Cl	-12	2	74*	-10	52	67*	FLuc counter=4
CC(=O)Nc1ccc2c(CSc3nnc(N)s3)cc(=O)oc2c1	-2	2	-1	-5	-15	nt
Cc1cc(C)n2[nH]c(=O)cc2n1	nt	-1	nt	nt	nt	nt
Cc1cc(=O)[nH]c(N=N/C(=N/Nc2ccccc2C)c2ccccc2)n1	-15	-6	69*	93*	-11	82*	FLuc counter=49*
CC(C)NC(=O)c1ccc(CN2CCC(Cc3ccccc3)CC2)cc1	16	0	9	6	-15	nt
Cc1ccc(S(=O)(=O)N2C(=O)/C(=C3\SC(=S)NC3=O)c3ccccc32)cc1	0	nt	51*	5	40	37	FLuc counter=82*
N#Cc1c(-c2ccccc2)c(-c2ccccc2)nn(CC(=O)NNC(=O)Nc2ccc(Cl)c(Cl)c2)c1=O	42	5	63*	7	105*	47*	FLuc counter=36
Cc1ccc(Cn2ncc(Cl)c(Cl)c2=O)cc1	-12	3	80*	-14	-8	51*	FLuc counter=5
COc1ccc(CNc2ncc(-c3ccc(F)cc3)n2C)c2ccccc12	-14	4	57*	-2	8	25
COC(=O)/C=C1\OCc2ccc(C)cc21	nt	0	nt	nt	nt	nt
CCCCCNC(=O)C(c1cc2ccccc2o1)n1c(=O)c(-c2cc3ccccc3[nH]2)nc2ccccc21 (configuration not stated)	nt	3	nt	nt	nt	nt
CC1(C(=O)NC2CCCCCC2)CCN1C(=O)Cc1ccc(-c2ccccc2)cc1 (configuration not stated)	nt	1	nt	nt	nt	nt
O=C(c1ccccc1)C(c1ccccc1)c1ccccc1	10	8	-8	3	10	nt
FC(F)(F)c1nnc2c(Sc3ccccc3)nc3ccc(Cl)cc3n12	7	-1	97*	96*	0	99*	FLuc counter=21
COc1cccc(-c2csc3ncnc(Sc4nnnn4C)c23)c1	nt	-2	98*	-2	nt	80*	FLuc counter=20
Cc1sc2nc(CSC(C)C(=O)N(C)CC(=O)Nc3ccccc3C(F)(F)F)[nH]c(=O)c2c1C (configuration not stated)	4	7	51*	-6	-7	27
CCOC(=O)C1(C)CCCN(C(=O)C(c2ccccc2)c2ccccc2)C1 (configuration not stated)	nt	0	nt	nt	nt	nt
Cc1ccc(C(C(=O)NCc2ccco2)N(C(=O)CNC(=O)c2cccs2)c2c(C)cccc2C)cc1 (configuration not stated)	-3	3	52*	36	3	53*	FLuc counter=65*
Cc1cc2nc(CCN3CCOCC3)n(S(=O)(=O)c3ccc(C(C)(C)C)cc3)c2cc1C	-14	1	52*	-5	55	25
CN1C(=O)c2cccc3c(S(N)(=O)=O)ccc1c23	-5	1	24	nt	-2	nt
O=C(COc1ccc2ccccc2c1)NNC(=O)Cc1ccccc1	0	0	nt	-3	4	nt
O=C(O)C1CCC(Cn2c(SCc3cc(=O)n4cc(Br)ccc4n3)nc3ccsc3c2=O)CC1 (configuration not stated)	41	-3	16	-11	-15	nt
COc1cc(/C=N/NC(=O)c2ccccn2)ccc1OC(=O)c1ccc(Br)cc1	0	0	10	-6	-10	nt
SMILES	Calb FLC	MPTP block	Mdm2 MdmX PPI	Beta apoptosis	CSC inhib	Mdm2 MdmX conf	others
CCOC(=O)c1c2c(n(C)c1COC)C(=O)C(=O)c1ccc(Br)cc1-2	-36	nt	99*	105*	121*	98*	FLuc counter=4
CCOC(=O)c1sc(NC(=O)CSc2nc(-c3ccco3)cc(C(F)(F)F)n2)c(C(=O)OC)c1C	12	1	73*	-6	14	29	FLuc counter=17
O=C(NC(=S)NNC(=O)c1ccccc1O)c1ccccc1	21	3	18	nt	21	nt
O=C1NC(=O)C(=CC=Cc2ccccc2)S1	nt	3	nt	nt	nt	nt
NS(=O)(=O)c1ccc(CCNC(=O)C(=O)C2C(=O)Nc3ccccc32)cc1 (configuration not stated)	-11	2	-2	-1	18	nt
COc1ccc(-c2c(-c3cc(OC)cc(OC)c3)n(C)c3ccc(-c4ccc(S(N)(=O)=O)cc4)cc23)cc1	nt	0	57*	-3	2	40	FLuc counter=80*
Cc1sc(NC(=O)Cc2ccc3c(c2)OCO3)nc1-c1ccc2c(c1)CCN2C(=O)c1ccc(F)cc1	-4	1	28	22	-1	nt
O=C(Cc1ccc(Cl)cc1)NNC(=O)Nc1cccc2ccccc12	5	1	24	-8	-15	nt
Cc1ccc(-n2c(C)cc(=O)cc2C)cc1[N+](=O)[O-]	42	1	5	-4	nt	nt
Cc1ccc(Nc2nc(-c3cccnc3)nc3ccccc23)cc1	2	16	63*	nt	65	57*	FLuc counter=57*
OC1CCCC1	nt	0	21	2	-6	nt
CCCCCCCCCCOC(=O)Cn1c(COc2ccccc2)[n+](C)c2ccccc21	41	5	69*	129*	103*	72*	FLuc counter=20
O=C(NNC(=O)c1cccc2ccccc12)c1ccccc1O	0	-1	52*	69	12	42*	FLuc counter=60*
COc1ccc(NC(=O)CCCOc2ccc(Cl)c(C)c2)cc1S(=O)(=O)N1CCOCC1	nt	0	19	-3	-7	nt
C=CCNc1nc(C(=O)OCC(=O)NCc2ccccc2OC)cs1	2	0	-4	nt	6	nt
O=C(Nc1cccc(Cl)c1)c1nc[nH]c1C(=O)NCCN(CCNC(=O)c1[nH]cnc1C(=O)Nc1cccc(Cl)c1)CCNC(=O)c1[nH]cnc1C(=O)Nc1cccc(Cl)c1	nt	0	75*	3	nt	24
COc1ccc(-c2c([C@H]3[C@H]4C=CC[C@@H](C)[C@@H]4C(=O)N3Cc3ccccc3)ccc3ccccc23)cc1OC	-6	2	71*	33	45	20
